Consider 16 compounds from PubChem BioAssay (EPA / NIEHS).

Read-out in test [1]: Cytochrome P450 3A4 (Homo sapiens) (UniProt P08684)
The test is described as follows: CLD_CYP3A4_24hr: CellzDirect (CLD) Gene Expression Assay for xenobiotic metabolism (CYP3A4) at 24 hours (AID 2283689). In outline: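 Primary human hepatocytes from two donors dosed daily with fresh compound for two days, 0.2% DMSO vehicle. CYP3A4 mRNA at 24 hr by qNPA chemiluminescence; gain-of-signal fit versus DMSO, cytotoxicity flagged by morphology.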

Read-out in test [2]: alkyl and aryl transferase (GSTA2), GSTA2 (gene 2939)
Briefly: CLD_GSTA2_24hr: CellzDirect (CLD) Gene Expression Assay for alkyl and aryl transferase (GSTA2) at 24 hours (AID 2283693). An outline of the steps:
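Primary human hepatocytes (two donor preparations) dosed daily for two days with chemicals at multiple concentrations (vehicle 0.2% DMSO); GSTA2 mRNA at 24 h measured by qNPA chemiluminescence, gain-of-signal versus DMSO.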

Test [3] is described as follows: CLD_ACTIN_48hr: CellzDirect (CLD) Gene Expression Assay for Baseline Control (Actin) at 48 hours (AID 2283702). In outline: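 Primary human hepatocytes (two donor preparations) dosed daily for two days with ToxCast chemicals at multiple concentrations versus 0.2% DMSO vehicle; harvested at 48 h. Actin mRNA measured as a background control by quantitative nuclease protection assay with chemiluminescence.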

Read-out in test [4]: organic anion transporter (SLCO1B1), SLCO1B1 (gene 10599)
The test is described as follows: CLD_SLCO1B1_24hr: CellzDirect (CLD) Gene Expression Assay for organic anion transporter (SLCO1B1) at 24 hours (AID 2283690). An outline of the steps: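 Primary human hepatocytes (two donor preparations) dosed daily for two days with chemicals at multiple concentrations, 0.2% DMSO vehicle. SLCO1B1 mRNA at 24 h measured by qNPA chemiluminescence; induction fitted relative to DMSO.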

Read-out in test [5]: Cytochrome P450 2C19 (Homo sapiens) (UniProt P33261)
The test is described as follows: CLD_CYP2C19_48hr: CellzDirect (CLD) Gene Expression Assay for xenobiotic metabolism (CYP2C19) at 48 hours (AID 2283700).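 Further: fitted upward so actives raise CYP2C19 mRNA above the 0.2% DMSO vehicle.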 An outline of the steps:
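Primary human hepatocytes (two donor preparations) dosed daily for two days, harvested at 48 h; CYP2C19 mRNA induction measured by qNPA chemiluminescence. Gain-of-signal fitted relative to 0.2% DMSO vehicle as baseline.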

Read-out in test [6]: Cytochrome P450 2C9 (Homo sapiens) (UniProt P11712)
The test is described as follows: CLD_CYP2C9_48hr: CellzDirect (CLD) Gene Expression Assay for xenobiotic metabolism (CYP2C9) at 48 hours (AID 2283701; active means hit-call score of the fitted dose curve at least 0.9, where 1 is the maximum; inactive means score below 0.9). An outline of the steps: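 Primary human hepatocytes (two donor preparations) dosed daily for two days with test chemicals, 0.2% DMSO vehicle; harvested at 48 h. mRNA induction quantified by qNPA chemiluminescence, fitted for gain of signal against DMSO baseline; cytotoxicity annotated from phase-contrast morphology.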

Read-out in test [7]: glucuronosyltransferase (UGT1A1), UGT1A1 (gene 54658)
Briefly: CLD_UGT1A1_24hr: CellzDirect (CLD) Gene Expression Assay for glucuronosyltransferase (UGT1A1) at 24 hours (AID 2283696). In outline: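 Primary human hepatocytes from two donor preparations were dosed (0.2% DMSO vehicle) and harvested at 24 h; UGT1A1 mRNA induction was quantified by chemiluminescent qNPA, fitted as gain relative to DMSO.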

Read-out in test [8]: Cytochrome P450 2B6 (Homo sapiens) (UniProt P20813)
The test is described as follows: CLD_CYP2B6_48hr: CellzDirect (CLD) Gene Expression Assay for xenobiotic metabolism (CYP2B6) at 48 hours (AID 2283699).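 Further: actives raise transcript level above DMSO so potency reflects induction.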 An outline of the steps:
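Primary human hepatocytes dosed daily for two days over multiple concentrations, 0.2% DMSO vehicle; CYP2B6 mRNA quantified at 48 h by qNPA chemiluminescence. Induction fitted as gain of signal versus DMSO; cytotoxicity annotated by morphology.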

Molecules are shown by their SMILES. Inconclusive results are not listed. The source made the active and inactive calls. How the source made its calls, unless noted: active means hit-call score of the fitted dose curve at least 0.9, where 1 is the maximum; inconclusive means response in the unintended direction; inactive means score below 0.9.

Cytochrome P450 3A4 (Homo sapiens), sequence (P08684 whole entry, looked up): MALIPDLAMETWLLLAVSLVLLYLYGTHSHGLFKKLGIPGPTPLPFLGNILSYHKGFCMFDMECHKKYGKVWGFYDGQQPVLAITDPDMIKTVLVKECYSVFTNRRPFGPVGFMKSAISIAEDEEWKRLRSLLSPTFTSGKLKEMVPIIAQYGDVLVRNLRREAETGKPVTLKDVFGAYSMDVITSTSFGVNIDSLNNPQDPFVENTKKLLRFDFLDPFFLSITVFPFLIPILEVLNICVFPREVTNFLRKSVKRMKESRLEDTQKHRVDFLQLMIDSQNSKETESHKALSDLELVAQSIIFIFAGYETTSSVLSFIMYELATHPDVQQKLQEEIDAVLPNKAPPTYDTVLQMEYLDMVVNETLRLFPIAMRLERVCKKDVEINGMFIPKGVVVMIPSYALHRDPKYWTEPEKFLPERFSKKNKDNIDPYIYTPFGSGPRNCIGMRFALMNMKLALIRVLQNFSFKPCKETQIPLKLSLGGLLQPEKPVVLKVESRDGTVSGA
Cytochrome P450 2C19 (Homo sapiens), sequence (P33261 whole entry, looked up): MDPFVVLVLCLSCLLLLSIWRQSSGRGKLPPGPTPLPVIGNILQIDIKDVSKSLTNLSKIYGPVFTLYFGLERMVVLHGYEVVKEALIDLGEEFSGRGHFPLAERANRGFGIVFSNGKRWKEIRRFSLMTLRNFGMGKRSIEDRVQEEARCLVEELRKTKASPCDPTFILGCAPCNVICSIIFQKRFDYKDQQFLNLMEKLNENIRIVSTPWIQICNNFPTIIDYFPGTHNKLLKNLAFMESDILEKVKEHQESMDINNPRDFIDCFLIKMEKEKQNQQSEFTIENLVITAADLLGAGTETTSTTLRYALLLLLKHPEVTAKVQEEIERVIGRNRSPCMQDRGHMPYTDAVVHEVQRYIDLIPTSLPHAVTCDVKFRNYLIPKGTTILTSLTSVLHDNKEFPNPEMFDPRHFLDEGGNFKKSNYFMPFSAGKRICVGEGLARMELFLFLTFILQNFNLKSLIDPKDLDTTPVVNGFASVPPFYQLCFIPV

For the compound `Cc1ccc(-c2c(Cl)nc(C#N)n2S(=O)(=O)N(C)C)cc1`, the compound was classed as inactive in test [1], in test [2] and in test [3].
Regarding `C=CCC1=C(C)C(OC(=O)C2C(C=C(C)C)C2(C)C)CC1=O` (stereo not drawn), the result in test [4] and in test [2] was inactive.
Take `N#Cc1cc(Br)c(O)c(Br)c1`: the compound was called inactive in test [4] and in test [2].
With `CCCCNC(=O)n1c(NC(=O)OC)nc2ccccc21`, the call in test [1], in test [2] and in test [5] was inactive.
On to `CCOC(=O)C(Cl)Cc1cc(-n2nc(C)n(C(F)F)c2=O)c(F)cc1Cl` (stereo not drawn), for which the AC50 in test [1] was 20 µM (active). In addition, the compound was called inactive in test [2], in test [5] and in test [6].
In the case of `CCCCNC(=O)OCC#CI`, the compound was classed as inactive in test [1], in test [2], in test [5] and in test [3].
As to `N#CC(CCc1ccc(Cl)cc1)(Cn1cncn1)c1ccccc1` (stereo not drawn), in test [1], the AC50 was 1.9 µM (active). Further, the outcome in test [2], in test [5] and in test [3] was inactive.
Turning to `CCNc1nc(Cl)nc(NC(C)C)n1`, in test [1], the concentration at half-maximal activity (AC50) is 20 µM (active). For the same compound, the result in test [2] and in test [6] was inactive.
`CC(Oc1ccc(Cl)cc1Cl)C(=O)O` (stereo not drawn): the compound was called inactive in test [2] and in test [6].
For the compound `C=CCC1=C(C)[C@@H](OC(=O)[C@@H]2[C@@H](C=C(C)C)C2(C)C)CC1=O`, the call in test [2], in test [5] and in test [6] was inactive. In addition, the AC50 in test [7] was 20 µM (active).
Turning to `CCCCOC(=O)c1ccccc1C(=O)OCCCC`, the call in test [1], in test [2], in test [5], in test [6] and in test [3] was inactive.
`CCNc1nc(Cl)nc(NCC)n1`: the outcome in test [4], in test [2] and in test [5] was inactive. In test [8], the AC50 is 6.18 µM (active).
Consider `COc1cnc(OC)n2nc(NS(=O)(=O)c3c(OCC(F)F)cccc3C(F)(F)F)nc12`, for which the AC50 in test [1] was 2.42 µM (active). Also, the call in test [2], in test [5], in test [6] and in test [3] was inactive.
`CCCCC(CC)COC(=O)c1ccccc1C(=O)OCC(CC)CCCC` (stereo not drawn): the compound was classed as inactive in test [2], in test [7], in test [8], in test [5] and in test [3].
In the case of `O=C(O)COc1nc(Cl)c(Cl)cc1Cl`, the compound was classed as inactive in test [1] and in test [6].
`CNC(=S)S`: the compound was classed as inactive in test [3].

As usually defined, the AC50 is the concentration giving half of the maximal activity seen.
